# In the supplement of paper PMC6897291:
# Key:
# U-2932 [1] = assay: growth inhibition by drug alone (1 - RLU/untreated control) (fraction); higher = stronger inhibition; settings: 177Lu-lilotomab satetraxetan 0 ug/ml
# In short: (§1)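 A radiolabelled anti-CD37 antibody conjugate (~600 MBq/mg) was applied for 18 h at 0.5 µg/ml to RIVA and 1 µg/ml to U-2932 cells, with untreated cells run alongside. All cells were washed and seeded at 3,000 cells/well onto library-printed plates at 10/100 nM (RIVA) or 10/1,000 nM (U-2932). Growth inhibition was based on RealTime-Glo luminescence compared with untreated no-drug wells. Daily reads began on day 3 after 1 h at 37°C, with each value being 1 − RLU/mean of the 48 such wells on that plate.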
# RIVA [2] = assay: as above; settings: 177Lu-lilotomab satetraxetan 0 ug/ml
# In short: as §1
# U-2932 [3] = assay: growth inhibition by drug plus 177Lu-lilotomab satetraxetan (1 - RLU/untreated control) (fraction); higher = stronger inhibition; settings: 177Lu-lilotomab satetraxetan 1 ug/ml
# In short: as §1
# RIVA [4] = assay: as above; settings: 177Lu-lilotomab satetraxetan 0.5 ug/ml
# In short: as §1
compound,measurement,setting,value
CN1CCN(c2cccc(Nc3nc4c(-c5ccc(S(C)(=O)=O)cc5)cccn4n3)c2)CC1,growth inhibition by drug alone,"U-2932 [1]; 10 nM, time (day): 3",0.0344
same,growth inhibition by drug alone,"U-2932 [1]; 10 nM, time (day): 4",0.0428
same,growth inhibition by drug alone,"U-2932 [1]; 10 nM, time (day): 5",0.0368
same,growth inhibition by drug alone,"U-2932 [1]; 10 nM, time (day): 6",0.113
same,growth inhibition by drug alone,"U-2932 [1]; 1000 nM, time (day): 3",0.028
same,growth inhibition by drug alone,"U-2932 [1]; 1000 nM, time (day): 4",0.0442
same,growth inhibition by drug alone,"U-2932 [1]; 1000 nM, time (day): 5",0.0461
same,growth inhibition by drug alone,"U-2932 [1]; 1000 nM, time (day): 6",0.102
same,growth inhibition by drug alone,"RIVA [2]; 10 nM, time (day): 3",-0.0335
same,growth inhibition by drug alone,"RIVA [2]; 10 nM, time (day): 4",-0.0683
same,growth inhibition by drug alone,"RIVA [2]; 10 nM, time (day): 5",-0.203
same,growth inhibition by drug alone,"RIVA [2]; 10 nM, time (day): 6",-0.505
same,growth inhibition by drug alone,"RIVA [2]; 100 nM, time (day): 3",-0.0314
same,growth inhibition by drug alone,"RIVA [2]; 100 nM, time (day): 4",-0.0426
same,growth inhibition by drug alone,"RIVA [2]; 100 nM, time (day): 5",-0.0675
same,growth inhibition by drug alone,"RIVA [2]; 100 nM, time (day): 6",-0.155
same,growth inhibition by drug plus 177Lu-lilotomab satetraxetan,"U-2932 [3]; 10 nM, time (day): 3",0.0292
same,growth inhibition by drug plus 177Lu-lilotomab satetraxetan,"U-2932 [3]; 10 nM, time (day): 4",0.0656
same,growth inhibition by drug plus 177Lu-lilotomab satetraxetan,"U-2932 [3]; 10 nM, time (day): 5",0.062
same,growth inhibition by drug plus 177Lu-lilotomab satetraxetan,"U-2932 [3]; 10 nM, time (day): 6",0.17
same,growth inhibition by drug plus 177Lu-lilotomab satetraxetan,"U-2932 [3]; 1000 nM, time (day): 3",-0.0239
same,growth inhibition by drug plus 177Lu-lilotomab satetraxetan,"U-2932 [3]; 1000 nM, time (day): 4",0.0604
same,growth inhibition by drug plus 177Lu-lilotomab satetraxetan,"U-2932 [3]; 1000 nM, time (day): 5",0.101
same,growth inhibition by drug plus 177Lu-lilotomab satetraxetan,"U-2932 [3]; 1000 nM, time (day): 6",0.21
same,growth inhibition by drug plus 177Lu-lilotomab satetraxetan,"RIVA [4]; 10 nM, time (day): 3",0.369
same,growth inhibition by drug plus 177Lu-lilotomab satetraxetan,"RIVA [4]; 10 nM, time (day): 4",0.484
same,growth inhibition by drug plus 177Lu-lilotomab satetraxetan,"RIVA [4]; 10 nM, time (day): 5",0.496
same,growth inhibition by drug plus 177Lu-lilotomab satetraxetan,"RIVA [4]; 10 nM, time (day): 6",0.524
same,growth inhibition by drug plus 177Lu-lilotomab satetraxetan,"RIVA [4]; 100 nM, time (day): 3",0.396
same,growth inhibition by drug plus 177Lu-lilotomab satetraxetan,"RIVA [4]; 100 nM, time (day): 4",0.419
same,growth inhibition by drug plus 177Lu-lilotomab satetraxetan,"RIVA [4]; 100 nM, time (day): 5",0.425
same,growth inhibition by drug plus 177Lu-lilotomab satetraxetan,"RIVA [4]; 100 nM, time (day): 6",0.401
